# Bioassay records as filed in PubChem BioAssay.
# Rows were chosen to be rich in hits. Some 1.4% of all compounds tested hit in one or more screens of this group.
# PKM2 activator – qHTS Assay for Activators of Human Muscle isoform 2 Pyruvate Kinase; Potency, µM (titrated, usually from 57.5 µM), inactives show at the highest dose activation, actives largely listed as activators; 260,000 tested, 0.34% active; purified PKM2, Kinase-Glo ATP luminescence, activation; response scale: 0% is enzyme alone, no compound; Pyruvate kinase PKM (Homo sapiens), P14618; also: potency is read from the fitted curve at half-maximal effect; nearly all actives have a fitted effect of over 55% in size
#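 Purified hPK-M2 (>95% pure) converted ADP (0.1 mM final) to ATP with 0.5 mM PEP in 50 mM imidazole pH7.2, KCl, MgCl2, Tween 20, BSA; 1 h at room temperature. ATP detected by Kinase-Glo luminescence.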
# TrxR1 substrate – qHTS Assay for Substrates of Mammalian Selenoprotein Thioredoxin Reductase 1 (TrxR1): qHTS. Thioredoxin reductase 1, cytoplasmic (Rattus norvegicus), O89049. purified TrxR1 substrate turnover, NADPH consumption readout. Potency, µM (titrated, usually from 114 µM), inactives show at the top dose activity change, negative = substrate turnover. 390,000 tested, 0.01% active; also: potency is read from the fitted curve at half-maximal effect; nearly all actives have a fitted effect of over 50% in size
#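 Rat TrxR1, dispensed at 90 nM, was prereduced with 400 uM NADPH (final) for 5 min at ~22 deg C, then incubated with compound 15 min before 400 uM selenite. A first-read NADPH fluorescence drop versus no-compound background flagged substrates.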
# GLS inh – qHTS for Inhibitors of Glutaminase (GLS); AID 624170, 2012; GLS enzymatic activity, qHTS titration; Potency, µM (highest dose often 45.5 µM), for the others: top-dose activity change, negative = inhibition, actives largely listed as inhibitors; 410,000 tested, 0.21% active; also: potency is read from the fitted curve at half-maximal effect
#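 Read-out is an Amplex red fluorescence increase coupled through glutamate oxidase and HRP, measured before and after 30 min room-temperature incubation. hKGA is in 45 mM KH2PO4 (pH 8.2) with 0.02% Tween-20; glutamine added as 1mM solution.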
# rTrxR1 inhibitor – qHTS Assay for Inhibitors of Mammalian Selenoprotein Thioredoxin Reductase 1 (TrxR1): qHTS; Potency, µM (titrated, usually from 114 µM), for the others: top-dose activity change, negative = inhibition, hits mostly inhibitors; AID 588453, 2011; recombinant rTrxR1, NADPH fluorescence consumption, selenite substrate; 390,000 tested, 1% active; Thioredoxin reductase 1, cytoplasmic (Rattus norvegicus), O89049; also: potency is read from the fitted curve at half-maximal effect; nearly all actives have a fitted effect of over 65% in size
#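 Rat TrxR1 (90 nM in the dispensed reagent) was pre-reduced with 400 uM NADPH for 5 min at room temperature, then incubated with compound for 15 min. After 400 uM selenite was added, NADPH fluorescence (Ex 340/Em 450 nm) was followed for 8 min.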
# LDHA inh – qHTS assay for inhibitors of human lactate dehydrogenase; L-lactate dehydrogenase A chain (Homo sapiens), P00338; 480,000 tested, 0.15% active; purified LDHA, NADH/diaphorase-resazurin fluorescence; hits give low values; AID 1347041, 2019; activity change, % (values are at about 110 or 230 µM); in the data active = activity change below about -30%; inconclusive = mostly about -25% to -30%;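 also: plate controls were DMSO wells for no effect and wells without enzyme for full effect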
#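 Resorufin fluorescence (ex540/em590), read at 0 and 20 min after diaphorase/resazurin addition, reports the NADH left after a 5 min room-temperature reaction of 2 nM human LDH5 with 0.06 mM NADH and 0.2 mM pyruvate.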
# IDH1 R132H inh – qHTS for Inhibitors of mutant isocitrate dehydrogenase 1 (IDH1): qHTS; Potency, µM (top dose mostly 76.6 µM), for inactives: at the top dose activity change, negative = inhibition, hits mostly inhibitors; Isocitrate dehydrogenase [NADP] cytoplasmic (Homo sapiens), O75874; IDH1-R132H enzyme, NADPH consumption, diaphorase/resazurin fluorescence; 390,000 tested, 0.093% active; also: potency is read from the fitted curve at half-maximal effect; nearly all actives have a fitted effect of over 65% in size
# Target sequence (O75874 whole entry R132H, stated change not applied): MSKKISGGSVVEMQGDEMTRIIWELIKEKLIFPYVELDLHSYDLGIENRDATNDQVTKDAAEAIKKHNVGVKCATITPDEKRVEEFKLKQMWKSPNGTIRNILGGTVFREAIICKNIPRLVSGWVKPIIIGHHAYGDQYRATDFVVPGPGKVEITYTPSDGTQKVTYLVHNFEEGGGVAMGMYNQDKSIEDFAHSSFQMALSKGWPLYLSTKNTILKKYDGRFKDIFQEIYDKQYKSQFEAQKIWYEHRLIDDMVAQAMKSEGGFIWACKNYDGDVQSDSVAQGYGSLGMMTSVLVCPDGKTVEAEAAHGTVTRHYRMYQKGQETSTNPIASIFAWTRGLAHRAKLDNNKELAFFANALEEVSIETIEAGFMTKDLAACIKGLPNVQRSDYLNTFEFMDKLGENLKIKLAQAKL
#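 IDH1-R132H (0.5 ug/mL) preincubated 30 min with compound, then NADPH (0.016 mM) and alpha-KG (2 mM) added; 80 min at RT, pH 7.5. Remaining NADPH coupled via diaphorase/resazurin to fluorescence (540/590 nm); concentration-response curves normalized to no-enzyme control.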
# Starred values were filed as active, the others as inactive; ? = inconclusive; / = no result shown; ! = not confirmed by another sample; [ ] = remark or other dose. Unless noted, calls follow the shape of the dose curve; as a rule, active = well fitted curve in the direction sought with a large enough effect; inconclusive = small, poorly fitted or top-dose-only effect, or another doubt; inactive = no such curve, though single readings can be large; an effect the other way counts as inactive or inconclusive. Unless noted, % is scaled to controls: 0 for no effect and ±100 for the full control effect.
SMILES,PKM2 activator,TrxR1 substrate,GLS inh,rTrxR1 inhibitor,LDHA inh,IDH1 R132H inh
CN(CC(=O)Nc1cccc(Cl)c1)S(=O)(=O)c1ccc2c(c1)n(C)c(=O)c(=O)n2C,/,-7%,9%,25µM*,0,0%
CCOC(=O)c1ccc(N2C(=O)C=CC2=O)cc1,-8%,9%,-25%,8.9µM*,-3,4%
CS(=O)(=O)Nc1ccc(C2=NN(C(=O)c3ccco3)C(c3ccc4nccnc4c3)C2)cc1 (stereo not given),/,/,/,/,3,/
CN(CC(=O)Nc1ccc(Cl)cc1)S(=O)(=O)c1ccc2c(c1)n(C)c(=O)c(=O)n2C,/,10%,1%,9%,-1,9%
COc1ccc(N(C(=O)c2ccco2)C(C(=O)NC2CCCC2)c2ccc(N(C)C)cc2)cc1 (stereo not given),2%,7%[57.1 µM],34%,-10%[57.1 µM],3,-2%
CN(C)c1nc(C=C(C#N)C#N)c(Cl)n1-c1ccc(F)cc1,-2%,-9%,-6%,4.5µM*,5,5%
O=C(CSc1ncnc2nc[nH]c12)Nc1cc(Cl)ccc1Cl,/,/,/,/,-38*,/
COC(=O)c1ccc(CCNC(=O)c2nccnc2N)cc1,/,/,/,/,-1,/
CCOC(=O)C1=C(O)c2ccccc2C(=O)/C1=C\c1ccc(C)cc1,?,-18%,-20%,11µM*,128,18%
Cc1ccc(-c2cc(C(=O)O)c3ccc(C)c(C)c3n2)cc1,/,/,/,/,6,/
C=CCNc1nnc(SC2CC(=O)N(c3ccc(OCCC)cc3)C2=O)s1 (stereo not given),7%,-7%,8%,7.1µM*,-7,19%
O=C(Nc1ccccc1)c1nc(S(=O)(=O)Cc2ccccc2F)ncc1Cl,/,9%,/,?,0,/
Clc1ccccc1CSc1nnc(-c2cccnc2)n1Cc1ccco1,?,1%,-2%,25µM*,2,-1%
O=C(CCNc1ccccc1)c1cccc([N+](=O)[O-])c1,7%,3%,20%,1.6µM*,8,3%
CN(C)CCNc1oc(COc2ccc(Cl)cc2Cl)nc1C#N,3%,9%[57.1 µM],3%,-13%,1,-5%
COc1cc(OC)c(C(=O)CCC(=O)O)cc1OC,-6%,-12%,11%,-9%,-7,9%
S=C(NCc1ccccc1)NC1CCSc2ccc(Cl)cc21 (stereo not given),/,/,/,/,5,/
CCOC(=O)c1c(C)c(-c2ccccc2)n(CC(=O)NCCN2CCCCC2CC)c1C (stereo not given),/,/,/,/,-2,/
Fc1ccccc1-c1nnc(SCc2cccc3ccccc23)n1C1CC1,/,/,/,/,12,/
COC(=O)c1ccc(CNC(=O)c2nccnc2N)cc1,/,/,/,/,-2,/
CCn1c(=N)c(S(=O)(=O)c2ccccc2)cc2c(=O)n3ccccc3nc21,-1%,63%[57.1 µM],-4%,46%[57.1 µM],-13,0%
COc1cccc(-c2nc(CS(=O)(=O)CC(=O)NCc3cccnc3)c(C)o2)c1,/,/,/,/,-34*,/
COc1ccc(C(NC(=O)c2cccc(Cl)c2)NC(=O)c2cccc(Cl)c2)cc1,/,/,/,/,9,/
Cc1cc(C)n(-c2nc3ccccc3nc2NCc2ccc(F)cc2)n1,/,/,/,/,-3,/
O=Cc1[nH]c2ccccc2c1N(C(=O)CCl)c1ccccc1,1%,6%[57.1 µM],-13%,3.5µM*,-9,1%
SMILES,PKM2 activator,TrxR1 substrate,GLS inh,rTrxR1 inhibitor,LDHA inh,IDH1 R132H inh
Cc1ccc(NC(=S)NC(=O)C2CCC2)cc1C,-4%,3%,5%,50µM*,-4,-2%
C#CCSc1nncn1C(=O)/C=C/c1ccccc1,0%,6%,3%,22µM*,2,3%
Cc1noc(NS(=O)(=O)c2ccc(NC(=O)CC34CC5CC(CC(Br)(C5)C3)C4)cc2)c1C,3%,-11%,13%,-15%,-46*,-7%
CC(=O)Nc1sc(N/N=C\c2ccc(O)cc2)nc1-c1cccs1,22µM*,-1%,-3%,4%,-3,4%
C[N+](C)(N)Cc1ccccc1,/,/,/,/,2,/
COc1ccc(CN(C)C(=O)CSc2nnc(COc3ccc(Cl)cc3)n2C)cc1F,/,/,/,/,3,/
O=Cc1ccc(Sc2nnc(-c3ccccc3)o2)c([N+](=O)[O-])c1,12%,10%,56%,5µM*,-8,-3%
O=C(Cn1ccc2c(Br)cccc21)N1CCCC1,/,/,/,/,-1,/
O=C(Nc1ccc2c(c1)OCO2)C1CCN(c2ccc3nncn3n2)CC1,/,/,/,/,16,/
CCCn1c(=O)c2[nH]c(-c3ccc(S(=O)(=O)O)cc3)nc2n(CCC)c1=O,/,629%[57.1 µM],6%,22µM*!,-10,2%
Cn1c2cc(Br)sc2c2cnn(Cc3ccc(F)cc3F)c(=O)c21,/,0%,-4%,7%,4,/
CCCc1nc2sc3ccccc3c(=O)c2c(=O)n1Cc1ccco1,14µM*,-10%,10%,?,-5,3%
CCCCNS(=O)(=O)c1ccc2nc(SCC(=O)Nc3ccccc3)[nH]c2c1,3%,-18%,9%,-26%,1,1%
CC(C)(C)c1ccc(S(=O)(=O)/N=C2\C=C(NS(=O)(=O)c3ccccc3)C(=O)c3ccccc32)cc1,-4%,-8%,-6%,?,35,2%
Cc1cccc(NC(=O)CN2C(=O)N/C(=C/c3ccc(C)o3)C2=O)c1,?,3%,-8%,40µM*,17,1%
Cc1ccc(C(=O)N(Cc2cccs2)C2CC2)o1,/,/,/,/,2,/
COC(=O)Nc1ccc(C(=O)NCc2ccccc2)cc1,/,/,/,/,-4,/
NC(=O)C1CCCN1C(=O)c1nn(-c2ccccc2)c(=O)c2ccccc12 (stereo not given),/,/,/,/,-3,/
Cc1ccc(N/N=C/c2ccc(C(C)(C)C)cc2)cc1Cl,/,/,/,/,-2,/
CC(=O)NCCNC(=O)CCc1ncc(-c2ccccc2Cl)o1,/,/,/,/,5,/
Cc1occc1-c1nnc(SCC(=O)c2c[nH]c3ccccc23)n1C,25µM*,7%[57.1 µM],-3%,?,0,5%
CCOC(=O)c1ccc(-n2c(C)ccc2C)cc1,-7%,-17%,-13%,-27%,-6,5%
COCC(=O)N1CCN(c2oc(-c3ccccc3C)nc2S(=O)(=O)c2ccc(C)cc2)CC1,/,/,/,/,12,/
COc1ccc(OC)c2[nH]c(C(=O)NCC(=O)NCC(=O)O)cc12,/,/,/,/,30,/
CN(c1ccccc1)S(=O)(=O)c1cccc(C(=O)N2CCN(c3ncccn3)CC2)c1,/,/,/,/,-3,/
